Measurements from PubChem BioAssay (NCATS).
Inconclusive results are not listed. The source made the active and inactive calls. The call rests on the fitted dose curve; in most records, active means well fitted cell-killing curve with a large enough effect; inconclusive means small, poorly fitted or top-dose-only effect, or effect the other way; inactive means no such curve, though single readings can be large or run the other way.

Assay: Quantitative High-Throughput drug screen in 47 multiple myeloma cell lines against the NCATS MIPE library collection: KMS28PE_JCRB cell viability assay (AID 1918983); further: nearly all actives have a fitted effect of over 35% in size
Conditions: KMS28PE multiple myeloma viability, CellTiter-Glo ATP, 48 h; series mostly up to 45.8 µM
Description: PI: Beverly A. Mock Ph.D.
Laboratory of Cancer Biology and Genetics,
Center for Cancer Research, National Cancer Institute,
National Institute of Health, Bethesda, Maryland
Drug resistance and disease progression are common in multiple myeloma (MM) patients, underscoring the need for new therapeutic combinations. […] We hypothesized that effective combinations would reduce MYC expression and enhance p16 activity. […] These preclinical data identify potentially useful drug combinations for evaluation in drug-resistant MM and reveal potential mechanisms of combined drug sensitivity.
Described herein is the primary MIPE qHTS used to cherrypick compounds. Validated compounds were then further tested for potential synergistic activiy.
[1] Peat TJ, Gaikwad SM, Dubois W, Gyabaah-Kessie N, Zhang S, Gorjifard S, Phyo Z, Andres M, Hughitt VK, Simpson RM, Miller MA, Girvin AT, Taylor A, Williams D, D'Antonio N, Zhang Y, Rajagopalan A, Flietner E, Wilson K, Zhang X, Shinn P, Klumpp-Thomas C, McKnight C, Itkin Z, Chen L, Kazandijian D, Zhang J, Michalowski AM, Simmons JK, Keats J, Thomas CJ, Mock BA. Drug combinations identified by high-throughput screening promote cell cycle transition and upregulate Smad pathways in myeloma. Cancer Lett. 2023 Aug 1;568:216284. doi: 10.1016/j.canlet.2023.216284. Epub 2023 Jun 24. PMID: 37356470; PMCID: PMC10408729.
SEQUENCE No. (e.g., 1, 2, 3, etc.); […] (e.g., Cells, Incubation, Reagent, etc.); VALUE and DESCRIPTION.
1; Cells; 5 uL; white, solid bottom 1536-well Greiner assay plate.
2; Compounds; 23 nL; Kalypsis pin tool (Wako USA) equipped with a 1536-well pin head to transfer to the assay plates.
3; Incubation; 48 hours; 37C incubation.
4; Reagent;5uL; CellTiter Glo (Promega).
5; Detector; 425V; Luminescence; Viewlux PerkinElmer.
NOTES (numbers refer to Sequence numbers above)
1. The cell-based screening methods employed in this study were like those previously published. Briefly, the corresponding myeloma cell lines were screened in 1,536-well plates with 500 cells, 5-uL per well for inhibition of cell viability (assessed by measuring ATP levels with CellTiterGlo).
2. NCATS MIPE 4.0 library of approved and investigational drugs were added using the Kalypsis pin tool. Wells treated with DMSO only for 100% viability and media only for 0% viability were used as controls.
3. The assay plates were covered and incubated for 48 hours in a 37C, 5% CO2 incubator with controlled humidity.
4. After 48 hours, CellTilter-GloTM luminescent substrate mix (Promega) reagent was added to the assay plate and plates we incubated for 5 min at room temperature.
5. Signal was measured as median relative luminescence units on a ViewLux (PerkinElmer) multiplate reader.
[1] Heske CM, Davis MI, Baumgart JT, Wilson K, Gormally MV, Chen L, Zhang X, Ceribelli M, Duveau DY, Guha R, Ferrer M, Arnaldez FI, Ji J, Tran HL, Zhang Y, Mendoza A, Helman LJ, Thomas CJ. Matrix Screen Identifies Synergistic Combination of PARP Inhibitors and Nicotinamide Phosphoribosyltransferase (NAMPT) Inhibitors in Ewing Sarcoma. Clin Cancer Res. 2017 Dec 1;23(23):7301-7311. doi: 10.1158/1078-0432.CCR-17-1121. Epub 2017 Sep 12. PMID: 28899971; PMCID: PMC6636827.
Potency means the concentration at half of the fitted maximal effect.

SMILES | Potency
CN1N=C(N)c2cn([C@@H]3O[C@H](COP(=O)(O)O)[C@@H](O)[C@@H]3O)c3ncnc1c23 | 0.833 µM (active)
CN1C(=O)C[C@H](C(=O)N[C@@H](Cc2cnc[nH]2)C(=O)N2CCC[C@@H]2C(N)=O)NC1=O | inactive
O=C(O)C1=CC(O)C(O)[C@H](O)C1 (stereo not given in full) | inactive
Cc1nc(C(=O)NCC(=O)O)c(O)c2ccc(Oc3ccccc3)cc12 | inactive
Clc1ccc(C2(c3ccc(-c4cn[nH]c4)cc3)CCNCC2)cc1 | 14.8 µM (active)
C[C@]12CCC3=C4CCC(=O)C=C4CC[C@@H]3[C@H]1CC[C@@]2(O)CC#N | inactive
NC[C@H]1O[C@H](O[C@@H]2[C@@H](O)[C@@H](O[C@H]3O[C@H](CO)[C@@H](O)[C@H](N)[C@@H]3O)[C@H](N)C[C@@H]2N)[C@H](O)[C@@H](O)[C@H]1O | inactive
CC(=O)Nc1cccc(-n2c(=O)n(C3CC3)c(=O)c3c(Nc4ccc(I)cc4F)n(C)c(=O)c(C)c32)c1 | 8.33 µM (active)
CSc1cccc(Nc2ncc3cc(-c4c(Cl)cccc4Cl)c(=O)n(C)c3n2)c1 | 2.35 µM (active)
CCOC(=O)[C@@H](N)CCC(=O)N[C@@H](CSCc1ccccc1)C(=O)N[C@@H](C(=O)OCC)c1ccccc1 | inactive
Cc1ccccc1-n1c(Cn2nc(-c3cccc(O)c3)c3c(N)ncnc32)nc2cccc(C)c2c1=O | 9.35 µM (active)
O=C1NC(=O)C(c2cnc3ccccn23)=C1c1cn2c3c(cccc13)CN(C(=O)N1CCOCC1)CC2 | inactive
CC(C)N(CCCNC(=O)Nc1ccc(C(C)(C)C)cc1)C[C@H]1O[C@@H](n2cc(Br)c3c(N)ncnc32)[C@H](O)[C@H]1O | 14.8 µM (active)
CN[C@@H](C)[C@H]1[C@H](O)C[C@@]2(C)[C@@H]3CC[C@H]4C(C)(C)[C@@H](NC)CC[C@@]45C[C@@]35CC[C@]12C | inactive
Cc1cc(NC(=O)Nc2ccc(N(C)C)cc2)c2cc(F)cc(F)c2n1 | inactive
CCc1cc(-c2n[nH]c(C)c2-c2ccc3c(c2)OCCO3)c(O)cc1O | 4.18 µM (active)
COc1cc2c(cc1OC)[C@@H]1Cc3ccc(OC)c(OC)c3CN1CC2 | 20.9 µM (active)
CCCCCCCCCCCCCCCC(=O)O[C@H]1[C@@H](O)[C@@H](O)[C@@H]([C@H](NC(=O)[C@@H]2C[C@@H](CCC)CN2C)[C@H](C)Cl)O[C@@H]1SC | inactive
CC=C(C(=CC)c1ccc(O)cc1)c1ccc(O)cc1 | inactive
O=c1[nH]c(=O)n([C@H]2C[C@@H](O)[C@@H](CO)O2)cc1C(F)(F)F | 16.6 µM (active)

SMILES | Potency
Cc1cnc(Nc2cccc(CN3CCOCC3)c2)nc1Nc1cccc(S(=O)(=O)NC(C)(C)C)c1 | 14.8 µM (active)
O=C(O)c1nc(=O)[nH]c(=O)[nH]1 | 11.5 µM (active)
CCN(CC)CCCCNc1nc2cc(Cl)c(Cl)cc2nc1-c1ccc(-c2cccs2)s1 | 18.7 µM (active)
CC(C)C[C@H](NC(=O)c1cc2ccccc2s1)C(=O)N1CCN(C(=O)[C@H](CO)NS(=O)(=O)c2ccc(Cl)cc2Cl)CC1 | 23.5 µM (active)
COc1cc([C@H]2Oc3cc([C@H]4Oc5cc(O)cc(O)c5C(=O)[C@H]4O)ccc3O[C@H]2CO)ccc1O | 20.9 µM (active)
CN(C)c1nc(Cc2ccc(NC(=O)c3ccc(C(F)(F)F)cc3)cc2)nc(N(C)C)c1CC(=O)O | 5.26 µM (active)
Nc1nc(Cl)nc2c1ncn2[C@@H]1O[C@H](CO)[C@@H](O)[C@H]1F | 0.0418 µM (active)
Cc1cc(-c2ncc(CC(=O)Nc3ccc(-c4cnccn4)cn3)cc2C)ccn1 | 16.6 µM (active)
C[C@@H]1[C@H](C)CC[C@]2(C(=O)O)CC[C@]3(C)C(=CC[C@@H]4[C@@]5(C)CC[C@H](O)C(C)(C)[C@H]5CC[C@]43C)[C@@H]12 | 38.2 µM (active)
CC(C)c1c(C(=O)Nc2ccccc2)c(-c2ccccc2)c(-c2ccc(F)cc2)n1CC[C@H](O)C[C@@H](O)CC(=O)O | 18.7 µM (active)
COc1c(C)c2c(c(O)c1CC=C(C)CCC(=O)O)C(=O)OC2 | 4.69 µM (active)
CCCCOCCOc1nc(-c2ccc(C(=O)O)c(F)c2)sc1C | inactive
CCn1c(-c2nonc2N)nc2cncc(CNC3CCNCC3)c21 | 18.7 µM (active)
Cc1cc(OCCCS(C)(=O)=O)cc(C)c1-c1cccc(COc2ccc3c(c2)OC[C@H]3CC(=O)O)c1 | 20.9 µM (active)
O=S(=O)(O)c1ccc2cc(N=Nc3cc(S(=O)(=O)O)c4cccnc4c3O)ccc2c1 | 18.7 µM (active)
OCCn1cc(-c2ccc3c(c2)CCC3=NO)c(-c2ccncc2)n1 | inactive
CCOC(=O)c1c(CSc2ccccc2)n(C)c2cc(Br)c(O)c(CN(C)C)c12 | 18.7 µM (active)
COc1cc2c(cc1OC)CC(=O)N(CCCN(C)C[C@H]1Cc3cc(OC)c(OC)cc31)CC2 | inactive
CCC(=O)N1CCN(c2ccc(-n3c(=O)ccc4cnc5ccc(-c6cnc7ccccc7c6)cc5c43)cc2C(F)(F)F)CC1 | 0.0093 µM (active)
C[C@H](CCC(=O)O)[C@H]1CC[C@H]2[C@H]3[C@@H](CC[C@]12C)[C@@]1(C)CC[C@@H](O)C[C@H]1C[C@@H]3O | inactive
